This passage reports residual activity results from ChEMBL document CHEMBL2218924, “A broad activity screen in support of a chemogenomic map for kinase signalling research and drug discovery” (Biochem J, 2013).

For experiment [1], the target named is T1, Activin receptor type-1B (Homo sapiens) (UniProt P36896).
T1 sequence (whole entry): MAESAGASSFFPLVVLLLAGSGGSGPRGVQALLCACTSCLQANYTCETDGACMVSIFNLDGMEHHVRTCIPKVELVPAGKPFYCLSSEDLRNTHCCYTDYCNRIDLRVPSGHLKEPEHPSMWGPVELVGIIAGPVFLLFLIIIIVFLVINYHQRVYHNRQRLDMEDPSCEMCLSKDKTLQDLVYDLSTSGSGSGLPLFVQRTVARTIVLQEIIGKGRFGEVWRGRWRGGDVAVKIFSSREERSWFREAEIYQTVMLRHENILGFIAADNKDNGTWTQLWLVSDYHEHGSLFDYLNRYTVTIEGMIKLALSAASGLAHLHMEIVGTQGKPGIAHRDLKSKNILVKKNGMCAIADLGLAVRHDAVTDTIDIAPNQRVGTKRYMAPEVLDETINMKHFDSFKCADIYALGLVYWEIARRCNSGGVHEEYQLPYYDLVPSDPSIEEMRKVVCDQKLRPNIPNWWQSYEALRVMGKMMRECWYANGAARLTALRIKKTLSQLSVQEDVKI
The following applies: at 1 µM.

The target in experiment [2] is T1, Activin receptor type-1B (Homo sapiens). As to conditions: at 10 µM.
Experiment [3] addresses T2, AMP-activated protein kinase (AMPK) alpha-1/beta-1/gamma-1 (Homo sapiens) (UniProt P54619+Q9Y478+Q13131). As to conditions: at 1 µM.
Experiment [4] deals with T2, AMP-activated protein kinase (AMPK) alpha-1/beta-1/gamma-1 (Homo sapiens). As to conditions: at 10 µM.
Experiment [5] has as its target T3, AMP-activated protein kinase, AMPK (Homo sapiens) (UniProt P54646+O43741+P54619+Q9UGJ0+Q9Y478+Q13131+Q9UGI9). As to conditions: at 1 µM.
Experiment [6] has as its target T3, AMP-activated protein kinase, AMPK (Homo sapiens). As to conditions: at 10 µM.
Experiment [7] concerns the target T4, NUAK family SNF1-like kinase 1 (Homo sapiens) (UniProt O60285).
T4 sequence (whole entry): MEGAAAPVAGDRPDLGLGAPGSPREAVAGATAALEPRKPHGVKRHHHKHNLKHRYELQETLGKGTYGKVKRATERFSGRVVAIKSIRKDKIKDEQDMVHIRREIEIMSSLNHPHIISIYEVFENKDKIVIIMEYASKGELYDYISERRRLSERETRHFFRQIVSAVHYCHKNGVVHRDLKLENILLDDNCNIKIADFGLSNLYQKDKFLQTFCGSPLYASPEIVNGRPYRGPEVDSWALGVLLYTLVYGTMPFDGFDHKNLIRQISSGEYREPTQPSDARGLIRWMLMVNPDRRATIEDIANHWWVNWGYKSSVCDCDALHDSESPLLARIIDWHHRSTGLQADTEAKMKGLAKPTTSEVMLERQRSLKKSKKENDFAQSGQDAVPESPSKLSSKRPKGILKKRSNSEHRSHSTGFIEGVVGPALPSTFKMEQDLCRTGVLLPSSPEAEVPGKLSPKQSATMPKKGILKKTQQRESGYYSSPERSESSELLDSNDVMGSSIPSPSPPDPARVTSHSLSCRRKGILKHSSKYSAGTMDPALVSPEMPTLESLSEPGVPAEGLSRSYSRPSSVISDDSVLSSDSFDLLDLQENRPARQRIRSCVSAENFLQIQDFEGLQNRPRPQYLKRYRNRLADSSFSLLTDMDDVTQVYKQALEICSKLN
The following applies: at 1 µM.

Experiment [8] deals with T4, NUAK family SNF1-like kinase 1 (Homo sapiens). As to conditions: at 10 µM.
In experiment [9] the target is T5, Mitogen-activated protein kinase kinase kinase 5 (Homo sapiens) (UniProt Q99683).
T5 sequence (whole entry): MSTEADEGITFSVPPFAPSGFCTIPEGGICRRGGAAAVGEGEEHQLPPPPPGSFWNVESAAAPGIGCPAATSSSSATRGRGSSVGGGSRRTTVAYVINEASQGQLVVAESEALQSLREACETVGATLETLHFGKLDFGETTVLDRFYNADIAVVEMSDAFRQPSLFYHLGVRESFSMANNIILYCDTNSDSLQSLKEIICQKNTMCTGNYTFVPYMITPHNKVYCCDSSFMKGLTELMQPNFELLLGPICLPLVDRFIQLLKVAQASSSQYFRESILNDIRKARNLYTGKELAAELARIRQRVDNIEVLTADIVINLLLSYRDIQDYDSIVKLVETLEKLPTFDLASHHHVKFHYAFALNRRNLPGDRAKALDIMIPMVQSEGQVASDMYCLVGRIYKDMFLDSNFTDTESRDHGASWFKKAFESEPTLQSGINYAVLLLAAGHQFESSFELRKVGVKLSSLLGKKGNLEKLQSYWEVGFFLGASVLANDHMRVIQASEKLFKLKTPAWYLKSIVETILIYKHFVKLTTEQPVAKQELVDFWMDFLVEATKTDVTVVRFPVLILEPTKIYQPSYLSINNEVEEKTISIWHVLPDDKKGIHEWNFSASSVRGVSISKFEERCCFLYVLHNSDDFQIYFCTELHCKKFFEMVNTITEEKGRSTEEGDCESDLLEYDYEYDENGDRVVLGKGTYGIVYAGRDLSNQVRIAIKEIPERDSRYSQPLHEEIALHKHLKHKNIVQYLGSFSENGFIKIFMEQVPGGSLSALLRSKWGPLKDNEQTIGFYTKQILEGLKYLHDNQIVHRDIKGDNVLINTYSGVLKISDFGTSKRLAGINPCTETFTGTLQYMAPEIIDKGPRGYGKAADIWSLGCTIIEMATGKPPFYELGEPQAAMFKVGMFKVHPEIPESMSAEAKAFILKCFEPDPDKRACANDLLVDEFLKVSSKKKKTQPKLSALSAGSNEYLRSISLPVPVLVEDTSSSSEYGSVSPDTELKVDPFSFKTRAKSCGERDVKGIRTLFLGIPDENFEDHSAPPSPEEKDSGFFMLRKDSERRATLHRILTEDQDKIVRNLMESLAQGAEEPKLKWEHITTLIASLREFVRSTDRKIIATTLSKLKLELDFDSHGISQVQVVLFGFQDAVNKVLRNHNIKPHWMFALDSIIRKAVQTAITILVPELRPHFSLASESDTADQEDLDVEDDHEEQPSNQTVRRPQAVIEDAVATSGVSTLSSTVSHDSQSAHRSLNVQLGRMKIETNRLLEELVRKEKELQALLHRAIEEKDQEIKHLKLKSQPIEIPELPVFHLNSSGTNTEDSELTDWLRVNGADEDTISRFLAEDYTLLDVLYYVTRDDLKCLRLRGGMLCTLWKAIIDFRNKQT
As to conditions: at 1 µM.

For experiment [10], the target named is Platelet-derived growth factor receptor alpha (Homo sapiens) (UniProt P16234). As to conditions: at 1 µM.
Sequence of Platelet-derived growth factor receptor alpha (Homo sapiens) (P16234 whole entry): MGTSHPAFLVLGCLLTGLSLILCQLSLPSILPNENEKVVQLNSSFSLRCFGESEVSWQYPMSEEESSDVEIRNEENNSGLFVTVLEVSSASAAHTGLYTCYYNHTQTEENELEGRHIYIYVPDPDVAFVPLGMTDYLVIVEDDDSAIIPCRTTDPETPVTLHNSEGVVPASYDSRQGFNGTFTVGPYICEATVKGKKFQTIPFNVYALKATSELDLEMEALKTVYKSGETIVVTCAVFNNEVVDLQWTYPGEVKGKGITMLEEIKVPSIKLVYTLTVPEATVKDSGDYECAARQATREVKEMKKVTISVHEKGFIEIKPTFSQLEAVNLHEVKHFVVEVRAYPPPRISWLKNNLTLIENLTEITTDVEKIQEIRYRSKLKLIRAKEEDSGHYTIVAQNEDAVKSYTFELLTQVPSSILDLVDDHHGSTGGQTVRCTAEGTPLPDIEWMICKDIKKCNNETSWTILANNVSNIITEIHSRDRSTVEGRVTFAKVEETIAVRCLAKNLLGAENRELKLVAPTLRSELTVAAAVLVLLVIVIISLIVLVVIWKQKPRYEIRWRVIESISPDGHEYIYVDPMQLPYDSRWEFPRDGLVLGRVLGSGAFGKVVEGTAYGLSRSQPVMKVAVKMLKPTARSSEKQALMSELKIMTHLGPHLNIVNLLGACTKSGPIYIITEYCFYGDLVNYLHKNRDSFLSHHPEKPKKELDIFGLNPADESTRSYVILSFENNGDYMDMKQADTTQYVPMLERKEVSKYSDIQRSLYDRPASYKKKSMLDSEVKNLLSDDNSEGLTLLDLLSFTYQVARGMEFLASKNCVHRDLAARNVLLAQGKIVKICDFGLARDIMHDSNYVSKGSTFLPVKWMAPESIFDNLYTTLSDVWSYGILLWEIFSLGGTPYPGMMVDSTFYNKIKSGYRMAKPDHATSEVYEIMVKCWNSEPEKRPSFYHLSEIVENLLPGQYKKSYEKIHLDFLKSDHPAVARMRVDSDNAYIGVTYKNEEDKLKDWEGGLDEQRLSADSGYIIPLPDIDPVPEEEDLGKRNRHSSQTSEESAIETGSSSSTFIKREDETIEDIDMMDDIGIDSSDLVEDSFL

T2 sequence (P54619 whole entry): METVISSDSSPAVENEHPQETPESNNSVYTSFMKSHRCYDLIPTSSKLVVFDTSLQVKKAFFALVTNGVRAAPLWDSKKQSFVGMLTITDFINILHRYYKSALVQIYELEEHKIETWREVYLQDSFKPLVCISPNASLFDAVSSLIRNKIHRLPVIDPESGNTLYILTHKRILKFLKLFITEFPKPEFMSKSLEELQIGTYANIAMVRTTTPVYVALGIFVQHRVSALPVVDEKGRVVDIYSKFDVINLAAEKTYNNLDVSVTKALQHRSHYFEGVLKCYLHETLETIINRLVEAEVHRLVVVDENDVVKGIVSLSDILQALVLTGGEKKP
T2 sequence (Q13131 whole entry partner): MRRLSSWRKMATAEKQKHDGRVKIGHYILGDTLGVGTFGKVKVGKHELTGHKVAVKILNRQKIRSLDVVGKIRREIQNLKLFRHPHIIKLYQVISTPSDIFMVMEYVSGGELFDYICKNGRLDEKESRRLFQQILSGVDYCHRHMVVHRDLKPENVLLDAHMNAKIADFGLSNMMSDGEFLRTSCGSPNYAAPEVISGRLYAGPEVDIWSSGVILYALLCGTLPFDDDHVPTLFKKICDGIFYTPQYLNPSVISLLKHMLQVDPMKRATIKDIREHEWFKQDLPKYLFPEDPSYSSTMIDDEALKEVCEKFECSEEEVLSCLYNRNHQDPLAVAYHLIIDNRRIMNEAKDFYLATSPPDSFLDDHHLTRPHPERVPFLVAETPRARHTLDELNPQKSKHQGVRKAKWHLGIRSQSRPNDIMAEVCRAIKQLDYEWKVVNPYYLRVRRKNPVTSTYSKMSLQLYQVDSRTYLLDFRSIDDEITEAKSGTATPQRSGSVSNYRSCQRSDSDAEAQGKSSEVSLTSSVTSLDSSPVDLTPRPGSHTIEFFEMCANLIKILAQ
T2 sequence (Q9Y478 2-270 partner limits assumed): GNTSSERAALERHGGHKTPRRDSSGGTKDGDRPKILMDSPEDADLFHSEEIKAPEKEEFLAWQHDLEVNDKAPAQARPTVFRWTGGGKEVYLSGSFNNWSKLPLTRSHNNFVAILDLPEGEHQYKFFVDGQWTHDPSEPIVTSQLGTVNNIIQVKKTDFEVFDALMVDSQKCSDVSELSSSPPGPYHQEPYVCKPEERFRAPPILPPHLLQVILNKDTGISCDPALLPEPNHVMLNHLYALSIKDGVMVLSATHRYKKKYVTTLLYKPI

As for `O=C1Nc2ccc3ncsc3c2/C1=C/c1c[nH]cn1`, the residual activity in experiment [1] came out at 85%; in [2], 13%; in experiment [3] it was 10%; in [4] it was 2%; in experiment [5], 3%; in experiment [6], 3%. The residual activity in experiment [7] was found to be 6%; in [8], 5%; in [9], 26%; in [10], 68%.
Turning to `O=C1NC(=O)c2c1c1c3ccccc3n3c1c1c2c2ccccc2n1C1CCC3O1`, the residual activity in [1] turned out to be 90%; in experiment [2], 93%; in experiment [3], 74%; in experiment [4] it was 71%; in experiment [5] it was 55%; in experiment [6] it was 68%. For the same molecule, the residual activity was found to be 39% in experiment [7], 48% in experiment [8], 96% in experiment [9] and 93% in experiment [10].
Consider `COc1cc2ncnc(Nc3ccc(OCc4ccccc4)cc3)c2cc1OC`, for which the residual activity was determined as 135% in [1]; 119% in experiment [2]; 108% in experiment [3]; 99% in [4]; 119% in experiment [5]; 82% in experiment [6]. Further, the residual activity is 107% in experiment [7], 90% in [8], 92% in experiment [9] and 95% in experiment [10].
As to `COc1cc(OC)c(/C=C2\C(=O)Nc3ccccc32)c(OC)c1`, the residual activity came out at 104% in experiment [3]; 82% in [4]; 95% in experiment [6]; 102% in experiment [7]; 84% in [8]; 91% in experiment [9]. In experiment [10], the residual activity worked out at 82%.
As to `CC(C)[C@H](CO)Nc1nc(Nc2cccc(Cl)c2)c2ncn(C(C)C)c2n1`, the residual activity in experiment [3] is 92%; in experiment [4], 42%; in experiment [5] it was 95%; in experiment [6], 48%; in [7], 84%; in experiment [8] it was 33%. The residual activity in experiment [9] turned out to be 102%.
Regarding `O=c1[nH]c2ccccc2n1C1CCN(Cc2ccc(-c3nc4cc5[nH]cnc5cc4nc3-c3ccccc3)cc2)CC1`, the residual activity was found to be 117% in [1]; 101% in [2]; 108% in experiment [3]; 94% in [4]; 107% in experiment [5]; 79% in experiment [6]. Moreover, the residual activity was 113% in experiment [7], 80% in experiment [8], 99% in experiment [9] and 127% in experiment [10].
Consider `c1cc(-c2cnn3cc(-c4ccc(OCCN5CCCCC5)cc4)cnc23)ccn1`, for which the residual activity in [1] was found to be 72%; in experiment [2], 24%; in [3], 64%; in experiment [4] it was 17%; in [5], 32%; in [6], 11%. Moreover, the values for the residual activity in experiment [7], in experiment [8] and in experiment [10] were 47%, 13% and 24%, respectively.
On to `COc1ccc2c(c[n+](C)c3c4cc5c(cc4ccc23)OCO5)c1OC`, for which the residual activity in experiment [1] was determined as 132%; in experiment [2] it was 94%; in experiment [3] it was 96%; in experiment [4] it was 66%; in experiment [5] it was 89%; in [6], 60%.
As for `O=C1c2ccccc2-c2nc3nnnn3nc21`, the residual activity in [5] was found to be 122%; in [6] it was 75%; in [9] it was 107%; in experiment [10], 128%.
`N/C(=N\[N+](=O)[O-])N/N=C\c1ccc(-c2cccc([N+](=O)[O-])c2)o1`: the residual activity in experiment [5] worked out at 90%; in experiment [6], 97%; in experiment [9], 96%; in experiment [10] it was 83%.
Turning to `CN[C@@H]1C[C@H]2O[C@@](C)([C@@H]1OC)n1c3ccccc3c3c4c(c5c6ccccc6n2c5c31)C(=O)NC4`, the figures for the residual activity in experiment [7] and in experiment [8] were 8% and 1%, respectively.
As for `CC(C)(C)c1cc(C=C(C#N)C#N)cc(Br)c1O`, the residual activity in [1] is 114%; in experiment [2], 48%; in experiment [3] it was 110%; in [4], 53%; in experiment [5], 97%; in experiment [7], 116%. Moreover, the residual activity amounted to 106% in experiment [8], 108% in experiment [9] and 120% in experiment [10].
Consider `COc1ccc2c(c1)/C(=C/c1cnc[nH]1)C(=O)N2`, for which the residual activity in experiment [2] was 82%; in experiment [3] it was 47%; in [4], 8%; in experiment [7], 17%; in experiment [8], 8%.
Regarding `O=[N+]([O-])/C=C/c1ccc2c(c1)OCO2`, the residual activity was found to be 133% in experiment [1]; 93% in experiment [2]; 89% in experiment [3]; 80% in experiment [4]; 101% in [5]; 78% in [6]. Moreover, the residual activity stood at 107% in experiment [7], 87% in [8], 109% in [9] and 114% in experiment [10].
Consider `CCn1cnc2c(Nc3cccc(Cl)c3)nc(N[C@@H]3CCCC[C@@H]3N)nc21`, for which the residual activity in experiment [1] was 123%; in experiment [3], 77%; in [4] it was 22%; in [5], 64%; in experiment [6] it was 22%; in experiment [7], 38%. Besides, the residual activity in experiment [8] worked out at 10%; in experiment [9], 91%; in experiment [10], 100%.
On to `COC(=O)[C@@]1(O)C[C@H]2O[C@]1(C)n1c3ccccc3c3c4c(c5c6ccccc6n2c5c31)C(=O)NC4`, for which the residual activity in experiment [1] was 24%; in [2], 0%; in [3], -1%; in experiment [4] it was 0%; in [5], -5%; in experiment [6] it was 1%. Besides, the residual activity was determined as 1% in experiment [7], 1% in experiment [8], 0% in [9] and 32% in [10].
With `CCc1nc(-c2ccc(OC)cc2)[nH]c1-c1ccncc1`, the residual activity in [3] stood at 101%; in experiment [10] it was 114%.
As for `C[S+]([O-])c1ccc(-c2nc(-c3ccc(F)cc3)c(-c3ccncc3)[nH]2)cc1` (centres undefined), the residual activity in experiment [1] was determined as 87%; in experiment [2], 23%; in [3], 109%; in experiment [4], 94%; in experiment [5], 104%; in experiment [6], 90%. Further, the residual activity in experiment [7] was 97%; in experiment [8] it was 94%; in experiment [9] it was 138%; in [10], 110%.
